Bioassay records: PubChem, National Center for Advancing Translational Sciences (NCATS)
Compounds with a hit are over-represented: about 2.4% of the library has one in this group of screens.
D2 ag-1 = agonists of human D2 dopamine receptor (beta-arrestin) | AID 624465 | P14416 | activation, % (no concentration beside the values) | 360,000 compounds, 0.084% hits | DiscoveRx PathHunter D2 beta-arrestin, luminescence, 90 min; 100% = 57 uM dopamine signal; in the data active = activation above about 40%
Target sequence (P14416 whole entry, looked up): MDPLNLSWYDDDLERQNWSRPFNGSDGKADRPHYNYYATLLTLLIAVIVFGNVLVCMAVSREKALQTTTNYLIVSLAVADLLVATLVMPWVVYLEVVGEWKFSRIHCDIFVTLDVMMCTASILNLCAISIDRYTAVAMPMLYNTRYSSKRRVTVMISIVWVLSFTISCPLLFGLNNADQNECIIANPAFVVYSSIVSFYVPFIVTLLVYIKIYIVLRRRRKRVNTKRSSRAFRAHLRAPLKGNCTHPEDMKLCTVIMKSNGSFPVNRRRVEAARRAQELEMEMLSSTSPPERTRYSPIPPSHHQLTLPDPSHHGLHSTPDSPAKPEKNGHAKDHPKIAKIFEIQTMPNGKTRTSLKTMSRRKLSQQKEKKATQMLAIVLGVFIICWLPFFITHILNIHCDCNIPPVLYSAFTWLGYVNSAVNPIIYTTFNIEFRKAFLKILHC
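Agonist mode: compounds alone added to overnight-plated D2 PathHunter cells for 90 min at 37 C, with 57 uM final dopamine (EC100) defining full response. Beta-arrestin recruitment detected by chemiluminescent reagent, read after 1 h at ambient temperature.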
D2 PAM-1 = positively modulates the human D2 dopamine receptor allosterically; P14416; HEK293 T-REx D2, calcium flux, EC20 dopamine potentiation; potentiation, % at 10 µM; 340,000 compounds, 0.34% hits; AID 485347;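 active = potentiation over 3 SD above the plate norm, cut at about 30% in these data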; also: 0% is about no effect
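Calcium flux readout, no-wash dye, 1 read/s. Inducible HEK293 Trex D2 line, overnight 30 C. Compound alone 180 s (agonist flags), then EC20 dopamine, another 180 s to score potentiation.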
D2 ag-2 = activates the human D2 dopamine receptor; P14416; HEK293 T-REx D2 cells, calcium flux agonist mode; activation, % at 2 µM; 340,000 compounds, 0.53% hits; AID 485358;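 active = activation over 3 SD above normal in the single-dose calcium agonist read, cut at about 30% in these data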; also: 0% is about no effect
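Tetracycline-induced HEK293 T-REx cells with force-coupled D2 receptor, plated overnight at 30 C, loaded with no-wash calcium dye. After a 10 s baseline, compound was pin-added and calcium flux read kinetically for 180 s; calcium rises flagged agonists.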
D2 antagonist = D2 dopamine receptor (human) antagonism; P14416; HEK293 TREx D2 cells, calcium flux, dopamine EC80; inhibition, % at 10 µM; 340,000 compounds, 2% hits; AID 485344; in the data active = inhibition above about 30%; inactive = below that, where a call was filed; also: 0% is about no effect
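Compounds are added to dye-loaded, induced HEK293 T-REx cells coupled to calcium release via D2; after a 3 min kinetic read an EC80 dopamine stimulus is given and fluorescence is recorded for 3 more min.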
D2 PAM-2 = positive allosteric modulators of human D2 dopamine receptor; P14416; DiscoveRx D2 beta-arrestin cells, luminescence, 90 min; 100% = 57 uM dopamine signal; potentiation, % (no concentration beside the values); 360,000 compounds, 0.23% hits; in the data active = potentiation above about 50%
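D2 cells co-treated with compound plus 50 nM dopamine (EC20) for 90 min at 37 deg C to detect potentiation. Beta-arrestin recruitment was read as enzyme-fragment luminescence after 1 h at ambient temperature. Full response was set by 57 uM dopamine.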
* marks the source's active call; other numbers are inactive results; ? = inconclusive; . = no result shown.

SMILES	D2 ag-1	D2 PAM-1	D2 ag-2	D2 antagonist	D2 PAM-2
COc1ccccc1CNC(=O)N[C@@H](Cc1ccccc1)C(=O)O	-1	0	0	37*	-6
CCCS(=O)(=O)N1CCC(C(=O)NCCCN2CCC(Cc3ccccc3)CC2)CC1	-2	-3	1	33*	-22
O=C(CSC(=S)N1CCCC1)N1CCN(S(=O)(=O)c2cccc(F)c2)CC1	-4	.	.	.	-17
Cc1ccc(NC(=O)c2cccc(S(C)(=O)=O)c2)cc1	-2	2	1	-3	-9
NNC(=O)CNS(=O)(=O)c1ccc([N+](=O)[O-])cc1	7	8	2	49*	15
Cc1ccc(CNC(=O)CN(C2CCCCC2)S(C)(=O)=O)cc1	-4	-6	0	3	-7
CC12CCC(C(=O)N(CSC(=S)N/N=C\c3ccccc3)C1=O)C2(C)C (configuration not stated)	-1	8	-2	32*	-7
Clc1cccc(-c2cc3nc4c(c(N5CCN(c6cnccn6)CC5)n3n2)CCCC4)c1	-1	1	1	41*	-13
Cc1c(C(=O)NCc2ccccc2CN2CCCC2)oc2ccc(F)cc12	-1	-26	0	58*	-3
CC(=NCCc1ccccc1)C1=C(O)CSC1=O	0	1	35*	-12	?
Cc1c(NC(=O)CSCc2ccc(Br)cc2)c(=O)n(-c2ccccc2)n1C	-4	-6	0	42*	-5
CCOC(=O)N1CCN(C(=O)C2CCCN(S(=O)(=O)c3ccc(OCC)cc3)C2)CC1 (configuration not stated)	0	10	-1	1	-9
CCOc1ccc(S(=O)(=O)N2CCCCC2)cc1NC(=O)CN1C(=O)NC(C)(C2CC2)C1=O (configuration not stated)	-6	-10	1	-10	-31
Cc1ccc(S(=O)(=O)N/N=C\c2cn(-c3ccccc3)nc2-c2ccccc2)cc1	-1	2	3	4	-23
COc1ccc(OC)c(NC(=O)Nc2ccc(Cl)cc2)c1	-1	-25	-2	46*	-27
COc1cc(C)c(CN2CCC(n3nccc3NC(=O)C3CCOC3)CC2)cc1C (configuration not stated)	-4	7	-2	6	-23
S=c1[nH]nc(-c2ccc3ncccc3c2)n1-c1ccc2c(c1)OCCO2	-8	.	.	.	-20
Cc1ccc(S(=O)(=O)N(C)C)cc1NC(=S)NCCc1ccccn1	1	-26	0	34*	-19
Cc1cc(=O)oc2cc(OCC(=O)N3CCCC3)ccc12	-3	.	.	.	-5
CCC(=O)Nc1cccc(NC(=O)c2ccccc2Cl)c1	-2	.	0	0	-4
CCOc1ccc(NC(=O)CCN2CCN(C)CC2)cc1	3	18	0	-13	-6
COC(=O)c1cc(S(=O)(=O)N2CCC(c3ccccc3)C2)c[nH]1 (configuration not stated)	1	-25	0	13	-7
O=C(NCCc1ccc(Cl)cc1)c1n[nH]c2ccccc12	-1	4	0	-20	-7
O=[N+]([O-])c1c(Nc2ccc(O)cc2)cc(Cl)c2nonc12	0	-4	7	37*	-68
CCCCCCn1c(=O)c(Cc2ccccc2)c(O)c2ccccc21	-7	4	0	-5	-5
SMILES	D2 ag-1	D2 PAM-1	D2 ag-2	D2 antagonist	D2 PAM-2
CC(=O)c1cccc(OCC(O)CNCCc2ccc(Cl)cc2)c1 (configuration not stated)	3	5	1	-13	-32
CCN(CC)c1ccc(/C=C/C(=O)c2ccc(Br)cc2)cc1	-2	-21	94*	71*	15
C=CCNC(=O)c1cc(Cl)ccc1Cl	0	33*	0	-15	-4
O=C(O)CCCC(=O)Nc1nc(-c2ccc(F)cc2)cs1	-1	34*	-1	9	-9
Cc1noc(C)c1CSc1nc2ccccc2n1CCc1ccccc1	-2	35*	-1	-13	-10
CC(C)c1ccc(NC(=O)c2cnn(-c3ccccc3)c2NC(=O)c2ccco2)cc1	1	-3	1	0	-15
